Data on 22 compounds can be found in PubChem BioAssay (NCI).

“And” between values parts separate entries of the source, which are not always exact repeats. Equal values may be shown once. About 83,000 compounds went through this panel and 20% of them were active in at least one assay; those are over-represented in the sample as a whole.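 Percent growth is the endpoint: 0 to 100 indicates growth inhibition (40 means 60% inhibition), 0 means no net growth, and negative values indicate cell death.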 The source made the active and inactive calls. Rule for the calls: active = growth percent below 10; inactive = the rest.

Among the test systems are HCT-15 colon; SNB-75 CNS; SNB-19 CNS; U251 CNS; PC-3 prostate; SK-MEL-5 melanoma; UACC-62 melanoma; LOX IMVI melanoma; SK-MEL-28 melanoma; HT29 colon.
Common to all, as to test: NCI-60 one-dose screen, 48 h (100 = growth as untreated, 0 = no growth, -100 = all killed)
What all share (conditions): 10 µM unless noted

`O=C(N/N=C(\CS(=O)(=O)c1ccccc1)c1cc2ccccc2oc1=O)c1ccccc1`: the growth in the assay on HCT-15 colon is 107% (inactive); in the assay with SNB-75 CNS, 93.2% (inactive); with SNB-19 CNS it was 99.8% (inactive); in the assay with U251 CNS, 96.3% (inactive); with PC-3 prostate, 98.3% (inactive); with SK-MEL-5 melanoma, 105% (inactive). For the same compound, the growth in the assay with UACC-62 melanoma is 97.9% (inactive); in the assay on LOX IMVI melanoma, 96.6% (inactive); with SK-MEL-28 melanoma, 107% (inactive).
On to `CCOC(=O)c1cnn(CC(O)c2ccc(F)cc2)c1NC(=O)Nc1ccccc1F` (centres undefined), for which the growth in the assay with HCT-15 colon was 103% (inactive); with SNB-75 CNS, 82.2% (inactive); in the assay with SNB-19 CNS it was 98.3% (inactive); with U251 CNS it was 97.8% (inactive); with PC-3 prostate it was 81.5% (inactive); with SK-MEL-5 melanoma it was 75.9% (inactive). For the same compound, the growth is 73.8% (inactive) in the assay on UACC-62 melanoma, 101% (inactive) in the assay on LOX IMVI melanoma and 101% (inactive) in the assay on SK-MEL-28 melanoma.
Take `CCCCC(CCCC)(S(=O)(=O)CC)S(=O)(=O)CC`: the growth is 97.7% (inactive) in the assay on HCT-15 colon; 98.4% (inactive) in the assay with SNB-75 CNS; 105% (inactive) with SNB-19 CNS; 91.6% (inactive) in the assay with PC-3 prostate; 98% (inactive) in the assay on SK-MEL-5 melanoma; 106% (inactive) in the assay on UACC-62 melanoma. In addition, the growth is 102% (inactive) in the assay with LOX IMVI melanoma and 115% (inactive) with SK-MEL-28 melanoma.
Consider `COc1cc(/C=C2\C(=O)Nc3ccccc32)cc(OC)c1O`, for which the growth with HCT-15 colon is 61.6% (inactive); in the assay on SNB-75 CNS, 23.1% (inactive); in the assay on SNB-19 CNS, 83.7% (inactive); in the assay with U251 CNS, 47% (inactive); in the assay on PC-3 prostate, 51.2% (inactive); with SK-MEL-5 melanoma, 45.7% (inactive). In addition, the results for the growth in the assay with UACC-62 melanoma, in the assay on LOX IMVI melanoma and in the assay on SK-MEL-28 melanoma were 72.1% (inactive), 36.5% (inactive) and 90.3% (inactive), respectively.
Take `CC(C)OC1=C(Cl)C(=O)c2ccccc2C1=O`: the growth in the assay on HCT-15 colon was 51.4% (inactive); in the assay on SNB-75 CNS it was 75.8% (inactive); in the assay on SNB-19 CNS it was 90.1% (inactive); in the assay with U251 CNS, 57.4% (inactive); in the assay on PC-3 prostate, 69.1% (inactive); with SK-MEL-5 melanoma it was 96.8% (inactive). The growth in the assay with LOX IMVI melanoma is 86.5% (inactive); in the assay with SK-MEL-28 melanoma it was 101% (inactive).
As for `COc1ccc(-c2[nH]ncc2Nc2cc(OC)c(OC)c(OC)c2)cc1`, the growth was 32.2% (inactive) in the assay on HCT-15 colon; 44.6% (inactive) in the assay with SNB-75 CNS; 34.6% (inactive) in the assay on SNB-19 CNS; 31.1% (inactive) in the assay with U251 CNS; 33.6% (inactive) in the assay on PC-3 prostate; -11.3% (active) with SK-MEL-5 melanoma. Moreover, the growth in the assay on UACC-62 melanoma was 27.4% (inactive); in the assay with LOX IMVI melanoma it was 46.1% (inactive); in the assay with SK-MEL-28 melanoma, 67.2% (inactive).
Turning to `COc1ccc(OC)c(/C=C2\Oc3cc(O)ccc3C2=O)c1`, the growth is 75% (inactive) in the assay on HCT-15 colon; 95.5% (inactive) with SNB-19 CNS; 89.5% (inactive) with U251 CNS; 95.5% (inactive) in the assay on PC-3 prostate; 92.4% (inactive) in the assay with SK-MEL-5 melanoma; 89% (inactive) in the assay with UACC-62 melanoma. Besides, the growth is 88.6% (inactive) in the assay on LOX IMVI melanoma and 88.5% (inactive) with SK-MEL-28 melanoma.
With `Cc1ccc(/C=N/Nc2ccc3ccccc3n2)s1`, the growth in the assay with UACC-62 melanoma was 11.2% [100 µM] (inactive) and -100% [100 µM] (active).
As for `Cc1ccc(S(=O)(=O)N2CCc3ccc(O)c4c3C2CCc2ccccc2-4)cc1` (centres undefined), the growth in the assay with HCT-15 colon was 102% (inactive); with SNB-19 CNS it was 98.9% (inactive); in the assay with U251 CNS, 102% (inactive); in the assay on PC-3 prostate, 95.4% (inactive); with SK-MEL-5 melanoma, 105% (inactive); in the assay with UACC-62 melanoma it was 90.2% (inactive). Further, the growth with LOX IMVI melanoma was 98.7% (inactive); with SK-MEL-28 melanoma it was 107% (inactive).
As to `Cc1c2c(c(O)c3c(O)cccc13)C(=O)C1(O)C(O)=C(C(=O)NCNc3ccc(C(N)=O)cn3)C(=O)C(N(C)C)C1C2` (centres undefined), in the assay with UACC-62 melanoma, the growth is -54.4% [100 µM] (active) and -74.8% [100 µM] (active).
On the same count and under the same terms, as for `CC(C)(C)N/N=C(\C(=O)Nc1ccc([N+](=O)[O-])cc1[N+](=O)[O-])c1nc2ccc([N+](=O)[O-])cc2[nH]c1=O`, the figure is 54.2% [100 µM] (inactive) and 17.5% [100 µM] (inactive).
In the case of `Clc1ccc2c(N3CCN(c4ccnc(NC5CCCCC5)n4)CC3)ccnc2c1`, the growth is 2.81% (active) in the assay with HCT-15 colon; 65.6% (inactive) with SNB-75 CNS; 40.4% (inactive) with U251 CNS; 36.7% (inactive) with PC-3 prostate; 36.8% (inactive) with SK-MEL-28 melanoma.
With `COc1ccc(-c2c(-c3cc4c(c(OC)c3OC)OCO4)noc2N)cc1`, the growth is 27% (inactive) in the assay on HCT-15 colon; 40.6% (inactive) with SNB-19 CNS; 32.4% (inactive) in the assay on U251 CNS; 12.2% (inactive) in the assay on PC-3 prostate; 37.5% (inactive) with UACC-62 melanoma; 43.7% (inactive) in the assay on LOX IMVI melanoma. Besides, the growth with SK-MEL-28 melanoma was 49.7% (inactive).
As for `Cc1ccc(C(=O)O[C@H](C(=O)O)[C@H](OC(=O)c2ccc(C)cc2)C(=O)O)cc1`, in the assay with SNB-19 CNS, the growth is 102% (inactive).
Take `O=C1NC(=O)C(CSc2ccccc2)(c2ccccc2)N1` (centres undefined): the growth was 119% (inactive) in the assay with HCT-15 colon; 113% (inactive) in the assay on SNB-19 CNS; 96.7% (inactive) in the assay with U251 CNS; 88.9% (inactive) in the assay with PC-3 prostate; 92.6% (inactive) with SK-MEL-5 melanoma; 101% (inactive) in the assay with UACC-62 melanoma. In addition, in the assay on LOX IMVI melanoma, the growth was 89.6% (inactive).
As to `COc1cc(Nc2ccc3c(c2)CCC3)nc(OC)n1`, the growth in the assay with UACC-62 melanoma was 42.1% [100 µM] (inactive) and 2.26% [100 µM] (active).
Take `CN(C)C(=S)SCN1C(=O)c2ccc([N+](=O)[O-])cc2S1(=O)=O`: the growth in the assay on HCT-15 colon is 95.2% (inactive); in the assay with SNB-19 CNS, 94.3% (inactive); in the assay on U251 CNS, 93.5% (inactive); in the assay with SK-MEL-5 melanoma, 101% (inactive); in the assay with UACC-62 melanoma, 92.2% (inactive); in the assay with LOX IMVI melanoma, 92.9% (inactive). Further, in the assay with SK-MEL-28 melanoma, the growth was 109% (inactive).
Turning to `Oc1ccccc1/C=N/Nc1nc2ccccc2s1`, the growth in the assay on HT29 colon is 105% (inactive); in the assay on SNB-19 CNS it was 51.4% (inactive); in the assay on U251 CNS, 45.3% (inactive); in the assay on PC-3 prostate, 34.6% (inactive); in the assay on SK-MEL-5 melanoma, 48.8% (inactive); in the assay on LOX IMVI melanoma it was 37.2% (inactive). Besides, the growth in the assay with SK-MEL-28 melanoma was 83.3% (inactive).
As for `CCOC(=O)CCCOc1cc(-c2ccccc2F)nc2cc3c(cc12)OCO3`, the growth in the assay on UACC-62 melanoma was 31.5% [100 µM] (inactive) and -31.4% [100 µM] (active).
Turning to `CCN1CCN(C(=S)SCC(=O)Nc2nc3ccc(OC)cc3s2)CC1`, the growth in the assay on HT29 colon was 102% (inactive); in the assay with SNB-75 CNS, 94% (inactive); in the assay on SNB-19 CNS, 93.1% (inactive); in the assay on U251 CNS it was 102% (inactive); with PC-3 prostate, 82.9% (inactive); in the assay with SK-MEL-5 melanoma, 94.6% (inactive). Besides, the growth was 91.3% (inactive) in the assay with LOX IMVI melanoma and 106% (inactive) in the assay on SK-MEL-28 melanoma.
With `CC(=O)c1cc2c(s1)C(=O)c1ccsc1C2=O`, the growth with UACC-62 melanoma was -54.1% [100 µM] (active) and -98.1% [100 µM] (active).
As to `COc1ncc(F)c(OC)n1`, the growth with HT29 colon is 104% (inactive); in the assay on SNB-75 CNS, 89.1% (inactive); in the assay with SNB-19 CNS, 111% (inactive); in the assay on PC-3 prostate it was 92.2% (inactive); in the assay with SK-MEL-5 melanoma, 97.5% (inactive); in the assay on UACC-62 melanoma, 106% (inactive). Further, the growth was 102% (inactive) in the assay on LOX IMVI melanoma and 107% (inactive) in the assay on SK-MEL-28 melanoma.
